We go through seven compounds from PubChem BioAssay (NCATS).

Inconclusive results are not listed. Activity calls are given as the source filed them. Unless noted, calls follow the shape of the dose curve; as a rule, active = well fitted curve in the direction sought with a large enough effect; inconclusive = small, poorly fitted or top-dose-only effect, or another doubt; inactive = no such curve, though single readings can be large; an effect the other way counts as inactive or inconclusive.

In assay [1] the target is Lysosomal acid glucosylceramidase (Homo sapiens) (UniProt P04062). The assay can be described thus: Glucocerebrosidase-p2 (AID 348; in the data active = potency below about 10 µM; also: potency is read from the fitted curve at half-maximal effect). The settings on record: purified GBA, blue fluorogenic substrate, 40 min. In outline:
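Compounds titrated from 0.6 nM upwards against 0.2 nM enzyme in pH 5.9 citric acid/KH2PO4, taurocholate, tween-20; blue fluorogenic substrate 80 uM, 40 min room temperature, stopped and read Ex 365/Em 440 for AC50.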

Assay [2] is described as follows: AP1 Signaling Pathway (AID 357; active = well fitted curve in either direction with a large enough effect, not every such curve was filed as active;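 also: ME-180 reporter cells stimulated with EGF at its EC50 level; % is scaled to controls: 0 for no effect and ±100 for the full control effect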). To be noted: ME-180 AP-1-bla reporter, EGF-induced, beta-lactamase ratio, 5 h; at 7.69 µM (top of the series) unless noted. In outline: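 AP-1-bla ME-180 cells, Opti-MEM + 0.5% dialyzed FBS, plated overnight 37 °C. Cpd titration + EC50 EGF, 5 h 37 °C. CCF4 2.5 h RT; ex 405, em 460/530 ratio → %activity, AC50.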
Assay [3] addresses Glucocorticoid receptor (Homo sapiens) (UniProt P04150). The assay can be described thus: GR-GFP Redistribution (AID 450;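 active = compounds whose dose series gives a full or clear partial fitted curve of increased nuclear translocation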; also: potency is read from the fitted curve at half-maximal effect). The settings on record: U2OS GR-GFP nuclear translocation, laser cytometry, 2 h.
The target is the same in assay [4]. The assay can be described thus: GR-EFC Redistribution (AID 451; calls by dose curve; also: potency is read from the fitted curve at half-maximal effect). To be noted: CHO-K1 GR-EFC translocation, beta-gal luminescence, 2 h. In outline: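 CHO-K1 cells expressing nuclear EA and GR-ED fragments of b-gal; compounds titrated up to 46 uM final, 2 h at 37 C. GR nuclear translocation read as complemented b-gal luminescence after 1 h RT detection.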
Assay [5] deals with Mitogen-activated protein kinase 10 (Mus musculus) (UniProt Q61831). The assay can be described thus: JNK3 AlphaScreen Assay (AID 530; active = well fitted curve in either direction with a large enough effect, not every such curve was filed as active;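 also: kinase came from lysate of stimulated human HepG2 cells; signal reports phosphorylation of biotinylated GST-cJun 1-79 at Ser73 with 10 µM ATP; % is scaled to controls: 0 for no effect and ±100 for the full control effect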). To be noted: JNK3 lysate, c-Jun phosphorylation; series mostly up to 57.1 µM. In outline: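 qHTS format: compounds tested as titrations against IL-1beta/TNF-alpha-activated HepG2 lysate JNK3 with biotin-GST-cJun substrate and 10 uM ATP at room temperature. Loss of anti-phospho-cJun AlphaScreen signal indicates inhibition.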
(In general: In Alpha technology, singlet oxygen from a donor bead excites a nearby acceptor bead.)

Assay [6] in a line: qHTS Assay for Lipid Storage Modulators (AID 1519; calls by dose curve). The settings on record: Drosophila S3 cells, BODIPY lipid droplet/cell ratio, laser cytometry, cells loaded with oleic acid; for activity change, negative = inhibition: at 57.5 µM (top of the series). In outline:
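Cells seeded at 5,000 per well were treated with compounds over a concentration series and loaded with oleic acid (400 uM, as added). Lipid droplet fluorescence (488 nm excitation, 500-530 nm channel) was read by laser-scanning cytometry and normalized to 20 uM Triacsin C.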
A general note: Quantitative high-throughput screening tests each substance at several concentrations.

The target of assay [7] is Dual specificity protein kinase CLK4 (Homo sapiens) (UniProt Q9HAZ1). Put plainly: qHTS Assay for Inhibitors of CDC-like Kinase 4 (Kinase-Glo Assay) (AID 1770). Also: nearly all actives have a fitted effect of over 65% in size. Also: potency is read from the fitted curve at half-maximal effect. To be noted: recombinant Clk4, Kinase-Glo ATP depletion luminescence; series mostly up to 66.7 µM. The essentials:
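Recombinant human Clk4 (25 nM) phosphorylated RS repeat peptide (100 uM) with 1 uM ATP in Tris pH 7.5/MgCl2/EGTA/DTT/Triton buffer for 4.5 h at room temperature. Residual ATP was quantified by Kinase-Glo luciferase luminescence.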

Assay [8] shares this target. The assay can be described thus: qHTS Assay for Inhibitors of CDC-like Kinase 4 (ADP-FP Assay) (AID 1795). Also: % is scaled to controls: 0 for no effect and ±100 for the full control effect; nearly all actives have a fitted effect of over 60% in size. The settings on record: Transcreener ADP fluorescence polarization; series mostly up to 50 µM. The essentials:
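Recombinant human Clk4 (6.25 nM) phosphorylated RS repeat peptide (100 uM) with 1 uM ATP in Tris pH 7.5/MgCl2/EGTA/DTT/Triton buffer for one hour. ADP was quantified by Transcreener competitive fluorescence polarization against an ADP calibration curve.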

In assay [9] the target is Ubiquitin carboxyl-terminal hydrolase 1 (Homo sapiens) (UniProt O94782). The assay can be described thus: Inhibitors of USP1/UAF1: Pilot qHTS (AID 504865).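 Also: rhodamine fluorescence freed from ubiquitin-rhodamine substrate followed over time; top concentration of the series differs between compounds; % is scaled to controls: 0 for no effect and ±100 for the full control effect; nearly all actives have a fitted effect of over 35% in size.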 The settings on record: purified USP1/UAF1, Ub-rhodamine cleavage fluorescence; series mostly up to 54.9 µM. The essentials:
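USP1/UAF1 complex (1nM) preincubated with compound 15 min at room temperature, then Ub-Rho substrate (150nM final) added. Fluorescence read kinetically at 480/540 nm, 6 reads every 60 seconds. Buffer: 50mM HEPES pH 7.8, 0.5mM EDTA, 0.1 mg/ml BSA, 1mM TCEP, 0.01% Tween-20.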

The nature of assay [10]: Primary qHTS for small molecule stabilizers of the endoplasmic reticulum resident proteome: Secreted ER Calcium Modulated Protein (SERCaMP) assay (AID 1508630). Also: % is scaled to controls: 0 for no effect and ±100 for the full control effect. To be noted: SH-SY5Y GLuc-SERCaMP (Gaussia luciferase released on ER calcium loss) secretion, thapsigargin, luminescence; series mostly up to 38.4 µM. The essentials:
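GLuc-SERCaMP-expressing SH-SY5Y cells, pretreated 16 h with compound, are challenged with thapsigargin to empty ER calcium stores; after 4 h, coelenterazine is added directly to the medium and luminescence is imaged.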

In assay [11] the target is Cytochrome P450 1A2 (Homo sapiens) (UniProt P05177). Put plainly: p450-cyp1a2 (AID 410; calls by dose curve; also: potency is read from the fitted curve at half-maximal effect;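 as to activity change, negative = inhibition: -100% = full effect of reference inhibitor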). To be noted: recombinant CYP1A2, luciferin-ME demethylation, luminescence; series mostly up to 57 µM. The essentials:
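Inhibition was calculated relative to 57 uM furafylline (full inhibition). The reaction used human CYP1A2 at 20nM with Luciferin-ME at its Km, 100uM, driven by an NADPH-regenerating system for 60 min at room temperature.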

Assay [12] deals with 3',5'-cyclic-AMP phosphodiesterase 4B (Homo sapiens) (UniProt Q07343). Put plainly: qHTS Assay for Inhibitors of PDE-IV (AID 607; active = well fitted activation curve with a large enough effect in the main read-out, with a control signal flat, not every such curve was filed as active; also: % of control where 0% means no effect). To be noted: HEK293 ACTOne CNG channel cells, membrane potential fluorescence; series mostly up to 22.9 µM. The essentials:
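ACTOne HEK293 cells carry a modified cAMP-gated CNG channel and express endogenous PDE4; plated 1000 cells/well, compounds up to 22.9 uM final. Membrane-potential dye fluorescence (ex 535/em 590) was read; parental cells received 10 uM forskolin + 100 uM RO 20-1724.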

Assay [13] has as its target Cytochrome P450 3A4 (Homo sapiens) (UniProt P08684). The assay can be described thus: qHTS Assay for Activators of Cytochrome P450 3A4 (AID 885). Also: nearly all actives have a fitted effect of over 65% in size. To be noted: recombinant CYP3A4, Luciferin-PPXE luminescence, 60 min; series mostly up to 57.1 µM. In outline: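 20nM CYP3A4 + 25uM Luciferin-PPXE (=KM), 200mM KPO4; cpd 10 min RT; NADPH regen, 60 min RT; stop w/ detection buffer, 20 min; luminescence. Normalized to 57 uM ketoconazole.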

Assay [14] in a line: qHTS Assay for Identification of Small Molecule Agonists for Hypoxia Response Element Signaling Pathway (AID 914; active = well fitted activation curve with a large enough effect in the signal ratio, with a control signal flat, not every such curve was filed as active; the % refers to the signal ratio; also: potency is read from the fitted curve at half-maximal effect). The settings on record: ME-180 HRE-bla reporter, beta-lactamase ratio, CoCl2, 17 h; activation: stronger effect = higher value. In outline:
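Reporter activity (beta-lactamase, CCF4 460nm/530nm ratio) in HRE-bla ME-180 cells is recorded after 17 h compound exposure with EC50 CoCl2 at 37 degrees Celsius. AC50 values come from titration data.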

Assay [15] can be described thus: NFAT Signaling Pathway (AID 444; active = well fitted curve in either direction with a large enough effect, not every such curve was filed as active;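 also: carbachol stimulus at about its EC50 of 1 µM final; % is scaled to controls: 0 for no effect and ±100 for the full control effect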). To be noted: Jurkat NFAT-bla M1, carbachol, beta-lactamase ratio, 5 h; at 7.69 µM (top of the series) unless noted. The essentials: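 Jurkat cells with NFAT-driven β-lactamase reporter and co-expressed M1 receptor, stimulated with carbachol (final 1 uM, ~EC50), compound titration, 5 h at 37 °C. CCF4 loaded 1 h at RT; 460/530 nm ratio gave %activity and AC50.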

Assay [16] concerns the target Dual specificity protein kinase CLK4 (Homo sapiens) (UniProt Q9HAZ1). The assay can be described thus: qHTS Assay for Inhibitors of CDC-like Kinase 4 (ADP-Glo Assay) (AID 1771). Also: nearly all actives have a fitted effect of over 70% in size. Also: potency is read from the fitted curve at half-maximal effect. The settings on record: recombinant CLK4, ADP-Glo luminescence; series mostly up to 80 µM. In outline:
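Kinase reaction: Clk4 at 25 nM, RS repeat peptide substrate at 100 uM, ATP at 1 uM, 1 hr, room temperature. Product ADP detected as luciferase signal via ADP-Glo.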

A short description of assay [17]: Stat Signaling Pathway (AID 446; active = well fitted curve in either direction with a large enough effect, not every such curve was filed as active). To be noted: ME-180 (cervical carcinoma) SIE beta-lactamase reporter, IL-6 stimulated, 5 h; at 7.69 µM (top of the series) unless noted. In outline:
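ME-180 SIE-bla cells; overnight plating; cpd + IL-6 40 pM, 5 h, 37 C; LiveBLAzer 2.5 h RT; 460/530 nm emission ratio. Normalized to 300 pM IL-6 and 125 nM JAK inhibitor controls.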

Assay [18] has as its target Cytochrome P450 3A4 (Homo sapiens) (UniProt P08684). The assay can be described thus: qHTS Assay for Inhibitors and Substrates of Cytochrome P450 3A4 (AID 884). Also: potency is read from the fitted curve at half-maximal effect; nearly all actives have a fitted effect of over 50% in size. The settings on record: recombinant CYP3A4, Luciferin-PPXE luminescence; series mostly up to 57.1 µM. In outline: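 20 nM human CYP3A4 with 25 uM Luciferin-PPXE (at KM) in 200 mM KPO4, preincubated 10 min with compound; NADPH regeneration started a 60 min RT reaction. Luciferin detected by luminescence, normalized to 57 uM ketoconazole as full inhibition.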

[19] abbreviates: measured here: cell count channel max response.
[20] abbreviates: measured here: lipid channel max response.

Sequence of Lysosomal acid glucosylceramidase (Homo sapiens) (P04062 whole entry, looked up): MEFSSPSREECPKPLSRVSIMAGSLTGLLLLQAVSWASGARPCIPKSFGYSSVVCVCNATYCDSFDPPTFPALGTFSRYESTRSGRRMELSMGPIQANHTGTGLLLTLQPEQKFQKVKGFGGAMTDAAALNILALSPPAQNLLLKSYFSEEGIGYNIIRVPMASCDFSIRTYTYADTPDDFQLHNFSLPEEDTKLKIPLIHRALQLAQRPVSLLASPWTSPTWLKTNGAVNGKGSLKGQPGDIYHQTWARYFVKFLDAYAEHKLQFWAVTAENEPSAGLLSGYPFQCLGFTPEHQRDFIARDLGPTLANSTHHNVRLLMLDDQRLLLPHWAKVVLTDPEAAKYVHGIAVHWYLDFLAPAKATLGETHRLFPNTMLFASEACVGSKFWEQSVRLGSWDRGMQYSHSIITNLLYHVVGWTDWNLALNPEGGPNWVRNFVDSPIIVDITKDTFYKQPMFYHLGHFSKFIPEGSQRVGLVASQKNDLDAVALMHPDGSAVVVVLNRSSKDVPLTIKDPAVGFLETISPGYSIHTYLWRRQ
Sequence of Cytochrome P450 1A2 (Homo sapiens) (P05177 whole entry, looked up): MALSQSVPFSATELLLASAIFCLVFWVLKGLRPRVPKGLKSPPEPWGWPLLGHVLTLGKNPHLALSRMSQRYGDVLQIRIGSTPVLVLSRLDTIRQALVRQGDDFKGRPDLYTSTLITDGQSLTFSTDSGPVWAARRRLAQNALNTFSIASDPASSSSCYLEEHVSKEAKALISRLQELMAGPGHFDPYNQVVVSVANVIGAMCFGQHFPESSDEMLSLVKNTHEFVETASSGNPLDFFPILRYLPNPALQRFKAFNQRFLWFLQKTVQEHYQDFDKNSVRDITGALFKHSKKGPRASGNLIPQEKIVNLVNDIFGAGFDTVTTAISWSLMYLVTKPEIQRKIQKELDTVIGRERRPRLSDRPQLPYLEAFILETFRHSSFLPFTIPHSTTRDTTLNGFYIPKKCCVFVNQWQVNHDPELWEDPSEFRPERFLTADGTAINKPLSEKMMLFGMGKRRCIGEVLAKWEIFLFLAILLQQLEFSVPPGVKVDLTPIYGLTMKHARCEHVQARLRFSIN
Sequence of Dual specificity protein kinase CLK4 (Homo sapiens) (Q9HAZ1 whole entry, looked up): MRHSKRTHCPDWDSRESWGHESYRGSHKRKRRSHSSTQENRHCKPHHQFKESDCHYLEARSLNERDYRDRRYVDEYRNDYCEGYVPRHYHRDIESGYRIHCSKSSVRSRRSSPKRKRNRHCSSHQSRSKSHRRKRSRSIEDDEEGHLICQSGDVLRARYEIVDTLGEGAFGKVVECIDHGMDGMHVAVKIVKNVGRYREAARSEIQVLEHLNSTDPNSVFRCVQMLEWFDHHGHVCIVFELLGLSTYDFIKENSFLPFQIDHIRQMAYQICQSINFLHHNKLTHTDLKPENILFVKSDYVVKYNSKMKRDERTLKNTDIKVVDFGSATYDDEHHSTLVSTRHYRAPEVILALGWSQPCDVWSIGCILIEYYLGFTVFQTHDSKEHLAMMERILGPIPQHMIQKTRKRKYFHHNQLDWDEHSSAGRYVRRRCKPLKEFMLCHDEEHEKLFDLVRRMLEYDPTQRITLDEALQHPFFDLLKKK
Sequence of 3',5'-cyclic-AMP phosphodiesterase 4B (Homo sapiens) (Q07343 whole entry, looked up): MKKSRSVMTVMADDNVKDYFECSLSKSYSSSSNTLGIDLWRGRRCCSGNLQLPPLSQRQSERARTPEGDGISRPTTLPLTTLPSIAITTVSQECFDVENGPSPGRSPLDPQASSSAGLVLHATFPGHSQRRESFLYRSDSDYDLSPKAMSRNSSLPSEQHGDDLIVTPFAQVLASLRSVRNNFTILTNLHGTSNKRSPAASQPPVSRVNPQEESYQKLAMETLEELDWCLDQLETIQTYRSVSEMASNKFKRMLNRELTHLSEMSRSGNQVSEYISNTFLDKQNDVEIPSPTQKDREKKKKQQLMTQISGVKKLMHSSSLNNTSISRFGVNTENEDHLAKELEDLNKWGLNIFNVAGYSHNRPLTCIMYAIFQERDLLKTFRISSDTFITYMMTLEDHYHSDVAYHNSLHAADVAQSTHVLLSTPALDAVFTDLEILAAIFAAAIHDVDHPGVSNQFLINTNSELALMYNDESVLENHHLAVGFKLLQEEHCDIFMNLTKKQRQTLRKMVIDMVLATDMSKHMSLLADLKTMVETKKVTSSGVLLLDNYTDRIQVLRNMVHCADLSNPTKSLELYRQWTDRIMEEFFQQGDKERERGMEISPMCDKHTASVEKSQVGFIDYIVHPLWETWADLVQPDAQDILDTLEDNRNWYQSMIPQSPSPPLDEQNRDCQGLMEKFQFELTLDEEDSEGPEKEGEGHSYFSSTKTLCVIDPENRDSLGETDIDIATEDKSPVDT
Sequence of Cytochrome P450 3A4 (Homo sapiens) (P08684 whole entry, looked up): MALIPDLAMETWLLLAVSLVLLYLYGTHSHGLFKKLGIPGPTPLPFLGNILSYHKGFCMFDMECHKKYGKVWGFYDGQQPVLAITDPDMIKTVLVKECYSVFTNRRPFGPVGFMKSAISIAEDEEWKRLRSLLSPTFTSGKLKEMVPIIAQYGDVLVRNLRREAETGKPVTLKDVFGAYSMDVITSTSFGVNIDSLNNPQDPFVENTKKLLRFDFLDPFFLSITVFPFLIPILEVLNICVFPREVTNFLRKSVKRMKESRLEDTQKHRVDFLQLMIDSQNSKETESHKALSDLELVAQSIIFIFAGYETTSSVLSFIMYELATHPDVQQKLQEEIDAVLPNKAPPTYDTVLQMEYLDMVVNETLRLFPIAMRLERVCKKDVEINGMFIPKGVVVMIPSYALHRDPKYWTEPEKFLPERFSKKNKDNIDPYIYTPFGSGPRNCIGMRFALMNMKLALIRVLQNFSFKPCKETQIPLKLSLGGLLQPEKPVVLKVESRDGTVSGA
Sequence of Ubiquitin carboxyl-terminal hydrolase 1 (Homo sapiens) (O94782 whole entry, looked up): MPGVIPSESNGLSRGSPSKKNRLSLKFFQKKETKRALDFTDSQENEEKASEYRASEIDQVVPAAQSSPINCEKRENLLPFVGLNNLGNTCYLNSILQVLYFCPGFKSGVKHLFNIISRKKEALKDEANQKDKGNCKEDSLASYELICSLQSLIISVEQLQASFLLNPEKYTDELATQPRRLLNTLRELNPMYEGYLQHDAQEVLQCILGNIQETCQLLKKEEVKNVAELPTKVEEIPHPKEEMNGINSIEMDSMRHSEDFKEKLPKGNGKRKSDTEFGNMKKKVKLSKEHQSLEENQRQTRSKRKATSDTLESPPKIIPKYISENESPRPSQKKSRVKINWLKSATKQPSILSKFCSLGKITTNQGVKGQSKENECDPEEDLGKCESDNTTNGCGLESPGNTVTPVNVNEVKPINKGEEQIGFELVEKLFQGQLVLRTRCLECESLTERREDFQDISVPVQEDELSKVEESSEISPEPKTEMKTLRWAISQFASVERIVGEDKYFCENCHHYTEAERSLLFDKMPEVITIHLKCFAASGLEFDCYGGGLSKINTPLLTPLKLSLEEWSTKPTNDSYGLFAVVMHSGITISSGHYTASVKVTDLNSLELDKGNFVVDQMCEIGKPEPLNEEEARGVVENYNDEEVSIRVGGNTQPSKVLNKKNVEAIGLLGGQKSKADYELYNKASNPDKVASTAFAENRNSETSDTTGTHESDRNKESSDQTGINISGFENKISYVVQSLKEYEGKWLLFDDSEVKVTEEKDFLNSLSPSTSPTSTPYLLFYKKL
Sequence of Glucocorticoid receptor (Homo sapiens) (P04150 whole entry, looked up, the tested form may be a part): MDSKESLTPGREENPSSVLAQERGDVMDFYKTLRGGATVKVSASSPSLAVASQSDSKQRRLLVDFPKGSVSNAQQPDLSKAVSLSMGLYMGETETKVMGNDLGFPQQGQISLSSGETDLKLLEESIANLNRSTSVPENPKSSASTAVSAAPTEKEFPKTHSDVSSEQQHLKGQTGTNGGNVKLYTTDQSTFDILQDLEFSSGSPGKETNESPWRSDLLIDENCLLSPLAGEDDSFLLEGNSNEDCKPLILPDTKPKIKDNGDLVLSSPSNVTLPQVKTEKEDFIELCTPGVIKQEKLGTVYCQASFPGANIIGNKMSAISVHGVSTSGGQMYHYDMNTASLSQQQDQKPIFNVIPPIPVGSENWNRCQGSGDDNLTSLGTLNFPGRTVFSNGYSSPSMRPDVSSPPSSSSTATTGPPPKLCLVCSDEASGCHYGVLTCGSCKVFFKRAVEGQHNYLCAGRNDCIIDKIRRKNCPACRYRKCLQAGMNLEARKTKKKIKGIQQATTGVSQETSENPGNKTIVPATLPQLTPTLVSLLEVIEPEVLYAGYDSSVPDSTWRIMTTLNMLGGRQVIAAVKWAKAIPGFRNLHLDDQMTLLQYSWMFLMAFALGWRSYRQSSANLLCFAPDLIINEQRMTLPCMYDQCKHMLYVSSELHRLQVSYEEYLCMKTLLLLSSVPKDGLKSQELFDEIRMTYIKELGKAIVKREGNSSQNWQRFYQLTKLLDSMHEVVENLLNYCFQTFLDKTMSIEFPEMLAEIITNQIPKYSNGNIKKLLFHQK

On to `CCNc1ncc2nc(-c3ccc(OC)cc3)c(=O)n(C[C@H]3CCCO3)c2n1`, for which the figures for the Potency in assay [1], in assay [3] and in assay [4] were > 11.4 µM (inactive), > 9.22 µM (inactive) and > 46 µM (inactive), respectively. Further, the activity change, negative = inhibition in assay [2] is -5.93% (inactive); in [6] it was -3.19% (inactive). The compound was called inactive in assay [5]. Further, the max response in [6] (setting [19]) was determined as 8.2%; in assay [6] (setting [20]), 0.991%. For the same compound, the Potency result in [7], in assay [8], in assay [9] and in [10] was “inactive” throughout.
As to `COc1cccc(Cn2c(=O)c(-c3cccc(C#N)c3)nc3cnc(N4CCN(C)CC4)nc32)c1`, the Potency in [1] was > 11.4 µM (inactive); in assay [3], > 9.22 µM (inactive); in assay [4], > 46 µM (inactive); in [14], 3.16 µM (active). For the same compound, the Potency result in assay [11], in assay [12], in [13], in assay [7], in assay [8] and in assay [9] was “inactive” throughout. Also, the Potency result in assay [10] is “inactive”. Further, the compound was called inactive in [5]. In [6], the activity change, negative = inhibition was 2.54% (inactive). Further, the max response came out at 21.5% in assay [6] (setting [19]) and 24.1% in [6] (setting [20]).
`COc1ccc(-c2nc3cnc(N4CCOCC4)nc3n(C3CC3)c2=O)cc1`: the Potency in assay [1] was > 11.4 µM (inactive); in assay [3] it was > 9.22 µM (inactive); in [4], > 46 µM (inactive). The activity change, negative = inhibition is 3.24% (inactive) in assay [2], 8.69% (inactive) in [15] and 1.26% (inactive) in assay [6]. In assay [5], the outcome was inactive. In addition, the max response is 9.72% in assay [6] (setting [19]) and 11.8% in assay [6] (setting [20]). Besides, the Potency entry in assay [16], in assay [8], in assay [9] and in assay [10] was “inactive” each time.
`CCNc1ncc2nc(-c3ccc(Cl)cc3)c(=O)n(C[C@H]3CCCO3)c2n1`: the Potency in assay [1] was > 11.4 µM (inactive); in assay [11], 0.794 µM (active); in [3], > 9.22 µM (inactive); in assay [4] it was > 46 µM (inactive). Also, the activity change, negative = inhibition in assay [2] is 25.5% (inactive); in [15], 4.01% (inactive); in [6], -12.7% (inactive). In [5], the compound was classed as inactive. For the same compound, the Potency result in assay [12], in [16], in assay [8], in assay [9] and in [10] was “inactive” in each case. The figures for the max response in [6] (setting [19]) and in [6] (setting [20]) were -16% and -29.6%, respectively.
With `CCNc1ncc2nc(-c3cc(F)cc(F)c3)c(=O)n(C)c2n1`, the Potency in [1] was > 11.4 µM (inactive); in assay [11], 2 µM (active); in [4], > 46 µM (inactive); in assay [14], 3.16 µM (active). The result in assay [5] was inactive. For the same compound, the activity change, negative = inhibition in [6] is -1.81% (inactive). In addition, the max response is -4.13% in assay [6] (setting [19]) and -3.55% in assay [6] (setting [20]). The Potency entry in assay [7], in assay [8], in [9] and in assay [10] was “inactive” each time.
With `c1ccc(CNc2ncnc3ccc(-c4cccnc4)cc23)cc1`, the Potency in [1] was > 11.4 µM (inactive); in assay [11], 0.126 µM (active); in [3], > 46 µM (inactive); in assay [4] it was > 46 µM (inactive); in assay [18], 1.26 µM (active); in assay [7], 3.16 µM (active). Also, the activity, negative = inhibition in assay [17] is -1.78% (inactive). In addition, the call in [5] was inactive. For the same compound, the Potency entry in [13], in assay [9] and in assay [10] was “inactive” throughout. Further, the activity change, negative = inhibition in assay [6] is -2.12% (inactive). Besides, the max response was 14% in assay [6] (setting [19]) and 9.68% in assay [6] (setting [20]).
For `CCNc1ncc2nc(C)c(=O)n(Cc3ccc(F)cc3)c2n1`, the Potency in [1] is > 11.4 µM (inactive); in assay [11] it was 1.58 µM (active); in [3] it was > 9.22 µM (inactive); in [4], > 46 µM (inactive); in assay [16], 15.8 µM (active). For the same compound, the activity change, negative = inhibition in assay [2] was -0.98% (inactive); in [15], -0.858% (inactive); in assay [6], 3.29% (inactive). Further, the activity, negative = inhibition in assay [17] is -2.29% (inactive). In addition, in [5], the compound was classed as inactive. For the same compound, the Potency result in assay [12], in [13], in assay [8], in assay [9] and in [10] was “inactive” each time. Besides, the figures for the max response in assay [6] (setting [19]) and in assay [6] (setting [20]) were 23.4% and 24.2%, respectively.
